Data reported in PubChem BioAssay.
Where “and” joins values, the source holds several entries; their conditions need not be identical. Identical values can stand only once. Calls of active or inactive are those of the source.

Legend:
[1] = optical density shifts of acrAB sulA E. coli – strain DRC41, OD650, 48 h, E. coli filamentation inducer project, primary screen (AID 1152); settings: higher = more signal, called active from +8 up or from −8 down;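 also: E. coli MC1000 strain DRC41 lacking acrAB efflux pump and sulA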
[2] = probe aLefty1 binding on compound microarray – biochemical, small-molecule microarray, 635/667 nm fluorescence, primary screen (AID 1153); settings: higher = more signal;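 also: score merges spot fluorescence with signal-to-noise ratio from the scanned slide images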
[3] = plasmodial surface anion channel blockers, osmotic lysis – cell-based, P. falciparum Indochina, OD700, 1 h, primary screen (AID 1154); settings: P. falciparum Indochina infected RBC osmotic lysis, higher = more signal, called active from +8 up or from −8 down
[4] = plasmodial surface anion channel blockers, osmotic lysis – cell-based, P. falciparum Indochina, OD700, 2 h, primary screen (AID 1155);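 also: lysis reports solute entry through the parasite surface anion channel PSAC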; settings: P. falciparum Indochina infected erythrocytes, higher = more signal, called active from +8 up or from −8 down
[5] = changes in parasitized red cell lysis, either direction – P. falciparum Indochina, OD700, 3 h, PSAC antagonist project, primary screen (AID 1156); settings: P. falciparum-infected erythrocytes, osmotic lysis, higher = more signal, called active from +8 up or from −8 down
[6] = plasmodial surface anion channel blockers, osmotic lysis – cell-based, P. falciparum Indochina, OD700, 18 h, primary screen (AID 1157); settings: P. falciparum Indochina infected erythrocytes, osmotic lysis OD700, 18 h; higher = more signal, called active from +8 up or from −8 down
[7] = S6 kinase pathway phospho-S6 level changes – cell-based, A549, cytoblot, luminescence, serum-stimulated, primary screen (AID 1158); settings: 5 h, higher = more signal;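 also: serum-stimulated A549 lung adenocarcinoma cells; signal is phosphorylated S6 detected by cytoblot immunostaining with HRP secondary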
[8] = target: NADPH oxidase 2 (Homo sapiens) (UniProt P04839); test: compounds shifting NOX2 Amplex Red fluorescence – cell-based, HEK293-NOX2, PMA-stimulated, NOX inhibitor project, primary screen (AID 1159); settings: 45 min, higher = more signal, called active from +8 up or from −8 down; also: test concentration not given here
NADPH oxidase 2 (Homo sapiens), sequence (P04839 whole entry, looked up): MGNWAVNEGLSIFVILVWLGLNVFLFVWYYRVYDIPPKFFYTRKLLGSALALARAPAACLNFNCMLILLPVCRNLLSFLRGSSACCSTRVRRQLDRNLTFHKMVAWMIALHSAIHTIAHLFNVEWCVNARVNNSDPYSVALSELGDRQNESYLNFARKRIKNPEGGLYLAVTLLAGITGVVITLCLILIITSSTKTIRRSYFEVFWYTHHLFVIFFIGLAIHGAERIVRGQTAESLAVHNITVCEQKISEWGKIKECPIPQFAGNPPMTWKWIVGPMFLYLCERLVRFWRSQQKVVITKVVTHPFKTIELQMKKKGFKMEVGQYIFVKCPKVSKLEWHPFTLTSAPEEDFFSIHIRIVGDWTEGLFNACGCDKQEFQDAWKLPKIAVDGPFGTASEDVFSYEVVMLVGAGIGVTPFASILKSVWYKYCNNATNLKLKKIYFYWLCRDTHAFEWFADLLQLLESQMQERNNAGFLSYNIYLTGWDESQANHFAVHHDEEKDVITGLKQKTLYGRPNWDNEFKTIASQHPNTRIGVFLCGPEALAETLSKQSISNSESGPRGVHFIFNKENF

[9] = target: NADPH oxidase 4 (Homo sapiens) (UniProt Q9NPH5); test: compounds shifting NOX4 Amplex Red fluorescence – cell-based, HEK293-NOX4, tetracycline-induced, NOX inhibitor project, primary screen (AID 1160); settings: HEK293-NOX4, Amplex Red H2O2 fluorescence, 45 min; higher = more signal, called active from +8 up or from −8 down
NADPH oxidase 4 (Homo sapiens), sequence (Q9NPH5 whole entry, looked up): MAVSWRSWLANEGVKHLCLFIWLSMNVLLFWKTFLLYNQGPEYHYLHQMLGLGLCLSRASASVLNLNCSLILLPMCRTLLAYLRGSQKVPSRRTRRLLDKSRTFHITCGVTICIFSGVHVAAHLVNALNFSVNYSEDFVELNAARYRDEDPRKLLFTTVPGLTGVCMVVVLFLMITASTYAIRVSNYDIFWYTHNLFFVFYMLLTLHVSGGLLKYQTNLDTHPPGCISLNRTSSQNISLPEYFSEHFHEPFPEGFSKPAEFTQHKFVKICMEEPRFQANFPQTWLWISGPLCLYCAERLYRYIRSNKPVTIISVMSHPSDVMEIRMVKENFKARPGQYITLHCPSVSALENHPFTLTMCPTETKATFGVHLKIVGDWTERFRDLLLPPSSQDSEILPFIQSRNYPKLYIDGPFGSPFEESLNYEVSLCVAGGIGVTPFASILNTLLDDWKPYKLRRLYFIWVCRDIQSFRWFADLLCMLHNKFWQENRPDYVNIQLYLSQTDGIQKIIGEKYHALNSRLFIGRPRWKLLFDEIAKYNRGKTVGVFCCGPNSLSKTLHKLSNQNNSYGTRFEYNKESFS

[10] = target: NADPH oxidase 5 (Homo sapiens) (UniProt Q96PH1); test: compounds shifting NOX5 Amplex Red fluorescence – cell-based, HEK293-NOX5, NOX inhibitor project, primary screen (AID 1161); settings: HEK293-NOX5, ionomycin, 45 min, higher = more signal
NADPH oxidase 5 (Homo sapiens), sequence (Q96PH1 whole entry, looked up): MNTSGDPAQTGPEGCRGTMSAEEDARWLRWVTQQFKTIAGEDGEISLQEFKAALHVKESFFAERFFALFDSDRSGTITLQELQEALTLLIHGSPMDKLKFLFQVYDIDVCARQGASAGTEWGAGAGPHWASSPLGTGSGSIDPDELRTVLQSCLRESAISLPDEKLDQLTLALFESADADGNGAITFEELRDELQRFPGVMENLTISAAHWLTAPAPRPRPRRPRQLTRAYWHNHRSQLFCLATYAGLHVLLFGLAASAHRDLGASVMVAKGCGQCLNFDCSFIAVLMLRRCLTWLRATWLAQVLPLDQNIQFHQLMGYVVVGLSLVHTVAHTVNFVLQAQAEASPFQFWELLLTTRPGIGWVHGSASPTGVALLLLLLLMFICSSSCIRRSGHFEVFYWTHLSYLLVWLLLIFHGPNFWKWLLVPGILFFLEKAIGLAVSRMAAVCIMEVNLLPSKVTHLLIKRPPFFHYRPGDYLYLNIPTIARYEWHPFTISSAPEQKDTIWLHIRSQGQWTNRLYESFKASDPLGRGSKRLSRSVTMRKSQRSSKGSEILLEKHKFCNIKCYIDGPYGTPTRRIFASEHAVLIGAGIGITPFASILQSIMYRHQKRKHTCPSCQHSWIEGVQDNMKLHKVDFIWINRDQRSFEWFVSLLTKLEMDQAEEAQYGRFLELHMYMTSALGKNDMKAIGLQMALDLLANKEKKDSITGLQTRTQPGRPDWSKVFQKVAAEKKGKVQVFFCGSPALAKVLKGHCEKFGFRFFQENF

[11] = compound effects on lung adenocarcinoma cell viability – A549, calcein-AM fluorescence, 48 h, basal, profiling panel (AID 1162); settings: higher = more signal; also: test concentration not given here
[12] = compound effects on differentiated 3T3-L1 adipocyte viability – cell-based, 3T3-L1 adipocytes, calcein-AM fluorescence, 48 h, basal, profiling panel (AID 1163); settings: 3T3-L1 adipocytes viability, higher = more signal; also: test concentration not given here
[13] = compound effects on hepatocellular carcinoma cell viability – HepG2, calcein-AM fluorescence, 48 h, basal, profiling panel (AID 1164); settings: higher = more signal; also: test concentration not given here
[14] = compound effects on multiple myeloma cell viability – MM1S, calcein-AM fluorescence, 48 h, basal, profiling panel (AID 1165); settings: higher = more signal;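 also: viability of MM1S multiple myeloma cells under basal unstimulated conditions; test concentration not given here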
[15] = calcein-AM signal in unstimulated myeloma cells – cell-based, calcein-AM fluorescence, 48 h, PK04 Diversity Set, profiling panel (AID 1166); settings: RPMI8226 myeloma viability, higher = more signal;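 also: cells grown under basal conditions without added stimulus; test concentration not given here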
[16] = JC-1 mitochondrial signal, unstimulated HepG2 cells – cell-based, JC-1 fluorescence, 24 h, 100 nL compound, profiling panel (AID 1167); settings: HepG2 mitochondrial potential, higher = more signal; also: test concentration not given here
[17] = JC-1 mitochondrial signal, unstimulated adipocytes – cell-based, JC-1 fluorescence, 3T3-L1 adipocytes, 24 h, 100 nL compound, profiling panel (AID 1168); settings: JC-1 mitochondrial fluorescence, higher = more signal, called active from +8 up or from −8 down; also: test concentration not given here
[18] = JC-1 mitochondrial signal, unstimulated myeloma cells – cell-based, JC-1 fluorescence, RPMI8226, 24 h, 100 nL compound, profiling panel (AID 1169); settings: JC-1 mitochondrial potential fluorescence, higher = more signal; also: test concentration not given here
[19] = JC-1 mitochondrial signal, unstimulated MM1S myeloma – cell-based, JC-1 fluorescence, 24 h, 100 nL compound, profiling panel (AID 1170); settings: MM1S mitochondrial potential, higher = more signal; also: test concentration not given here
[20] = resazurin metabolic signal in A549 cells – cell-based, resazurin fluorescence, 24 h, PK04 Diversity Set, profiling panel (AID 1171); settings: A549 viability, higher = more signal, called active from +8 up or from −8 down; also: test concentration not given here

Cc1cc2c(nc1C)CCCN2CC(C)ON=C[C@@H](C)[C@H](OCc1ccccc1)C(C)C (stereo not given in full)
z-score [1]: -0.434 (inactive)
composite z-score [2]: -0.0984
z-score [3]: 0.376 (inactive)
z-score [4]: -0.0677 (inactive)
z-score [5]: -0.108 (inactive)
z-score [6]: 0.294 (inactive)
z-score [7]: -0.775
z-score [8]: 0.231 (inactive)
z-score [9]: -0.217 (inactive)
z-score [10]: 0.00713
z-score [11]: -0.351
z-score [12]: -0.641
z-score [13]: 0.122
z-score [14]: -1.24
z-score [15]: -0.583
z-score [16]: -0.741
z-score [17]: -0.827 (inactive)
z-score [18]: 0.708
z-score [19]: -0.483
z-score [20]: -0.522 (inactive)

COC(=O)C1=C2N(Cc3ccccc3)C(C)=C(C(=O)OC)[C@@H](c3ccccc3)N2C(=O)[C@](O)(C(=O)OC)C1
z-score [1]: 0.33 (inactive) and -0.579 (inactive)
composite z-score [2]: -0.0694 and -0.189
z-score [3]: 1.6 (inactive) and 0.553 (inactive)
z-score [4]: 1.02 (inactive) and 0.676 (inactive)
z-score [5]: 0.878 (inactive) and -0.159 (inactive)
z-score [6]: 0.468 (inactive) and 0.318 (inactive)
z-score [7]: -0.482 and -0.524
z-score [8]: 0.258 (inactive) and 0.184 (inactive)
z-score [9]: 0.64 (inactive) and 0.0139 (inactive)
z-score [10]: 0.932 and 0.724
z-score [11]: -0.104 and 1.11
z-score [12]: 0.387 and -1.41
z-score [13]: -0.102 and 0.511
z-score [14]: -0.397 and -0.107
z-score [15]: -1.16 and 0.38
z-score [16]: 0.574 and 0.276
z-score [17]: -0.0488 (inactive) and -0.394 (inactive)
z-score [18]: -0.848 and 0.573
z-score [19]: 0.127 and 0.0283
z-score [20]: 1.83 (inactive) and -0.59 (inactive)

Cc1cc2c(nc1C)CCCN2CC(O)CN1CCCc2nc(-c3ccc(Br)cc3)ccc21 (stereo not given)
z-score [1]: -0.402 (inactive) and -0.327 (inactive)
composite z-score [2]: 0.585 and 0.584
z-score [3]: 12.1 (active) and 8.25 (active)
z-score [4]: 1.55 (inactive) and 0.974 (inactive)
z-score [5]: 1.59 (inactive) and 1.02 (inactive)
z-score [6]: 0.739 (inactive) and 0.394 (inactive)
z-score [7]: 0.0832 and -0.44
z-score [8]: 1.74 (inactive) and 1.1 (inactive)
z-score [9]: -1.98 (inactive) and -1.54 (inactive)
z-score [10]: -2.82 and -2.56
z-score [11]: -0.243 and -0.599
z-score [12]: 0.929 and 0.303
z-score [13]: -0.749 and -0.129
z-score [14]: 0.916 and -1.24
z-score [15]: -2.13 and -0.178
z-score [16]: 0.36 and 0.768
z-score [17]: -0.855 (inactive) and -1.29 (inactive)
z-score [18]: 0.144 and -0.0117
z-score [19]: -0.488 and 0.538
z-score [20]: -0.347 (inactive) and 0.0661 (inactive)

C=CCN(C(=O)C(c1cccs1)N(C(=O)/C=C\C(=O)O)c1c(Cl)cccc1CO)C(C)(C)C (stereo not given)
z-score [1]: -0.773 (inactive) and -1.1 (inactive)
composite z-score [2]: 0.045 and 0.192
z-score [3]: 0.294 (inactive) and 0.153 (inactive)
z-score [4]: -0.0344 (inactive) and -0.313 (inactive)
z-score [5]: -0.741 (inactive) and -0.659 (inactive)
z-score [6]: -0.134 (inactive) and -0.0608 (inactive)
z-score [7]: -0.483 and -0.409
z-score [8]: 0.239 (inactive) and 0.261 (inactive)
z-score [9]: -0.827 (inactive) and -0.628 (inactive)
z-score [10]: -0.328 and 0.528
z-score [11]: 0.422 and -0.237
z-score [12]: 0.0699 and -0.221
z-score [13]: -0.0685 and 0.369
z-score [14]: 0.221 and 0.0812
z-score [15]: -0.511 and -0.202
z-score [16]: -0.99 and -0.519
z-score [17]: 0.563 (inactive) and 0.497 (inactive)
z-score [18]: -0.639 and -0.0626
z-score [19]: 0.923 and 0.231
z-score [20]: -0.493 (inactive) and -0.643 (inactive)

CCOC(=O)[C@H](Cc1ccccc1)NC(=O)CCC1CC(OC(=O)NCc2cccc3ccccc23)CC2(CCCC(COC(=O)NCCCN3CCCC3=O)O2)O1 (stereo not given in full)
z-score [1]: -0.0133 (inactive)
composite z-score [2]: 0.0371
z-score [3]: -0.532 (inactive)
z-score [4]: -0.874 (inactive)
z-score [5]: -2.17 (inactive)
z-score [6]: -0.685 (inactive)
z-score [7]: -0.46
z-score [8]: 1.09 (inactive)
z-score [9]: 0.487 (inactive)
z-score [10]: -0.609
z-score [11]: 2.08
z-score [12]: 0.0309
z-score [13]: -0.93
z-score [14]: -0.0157
z-score [15]: -0.178
z-score [16]: 0.397
z-score [17]: 0.17 (inactive)
z-score [18]: -0.195
z-score [19]: -0.5
z-score [20]: 0.811 (inactive)

C=CCN(CCCC)C(=O)C1N(c2ccc(CCO)cc2)C(=O)C2C(C(=O)O)C3C=CC21O3 (stereo not given)
z-score [1]: 0.516 (inactive) and 1.32 (inactive)
composite z-score [2]: -0.103 and 0.778
z-score [3]: -0.245 (inactive) and 0.903 (inactive)
z-score [4]: -0.186 (inactive) and -0.13 (inactive)
z-score [5]: -0.874 (inactive) and -0.244 (inactive)
z-score [6]: 0.113 (inactive) and -0.183 (inactive)
z-score [7]: 0.799 and -0.202
z-score [8]: -0.212 (inactive) and 1.49 (inactive)
z-score [9]: 0.0383 (inactive) and -1.09 (inactive)
z-score [10]: -0.437 and 0.534
z-score [11]: -0.635 and 0.444
z-score [12]: 0.79 and 0.378
z-score [13]: -0.97 and -0.116
z-score [14]: 0.853 and 1.11
z-score [15]: -0.0527 and 0.0382
z-score [16]: -0.63 and 0.869
z-score [17]: -0.915 (inactive) and 1.18 (inactive)
z-score [18]: 0.16 and 0.0627
z-score [19]: 0.748 and 1.93
z-score [20]: -0.223 (inactive) and -0.442 (inactive)
